ssDAF12 agonist: activates DAF-12 receptor from parasite S. stercoralis. actives 1% (n = 370,000). HEK293 ssDAF-12/GRIP1 lit1-tk-luc reporter, luminescence; % of 3 µM dafachronic acid response. activation, % at 6.8 µM;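 active = activation above the mean over all tested compounds plus 3 SD, cut at about 0.9% in these data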;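 note: 0% = DMSO-only wells and 100% = 3 µM delta7-dafachronic acid wells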
DAX1 inh-1: inhibitors of human orphan nuclear receptor DAX1 (NR0B1); actives 0.99% (n = 340,000); HEK293 Gal4-DAX1 luciferase reporter, luminescence; inhibition, % at 6.75 µM;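 active = inhibition above the mean over all tested compounds plus 3 SD, cut at about 4.2% in these data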;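 note: 0% = DAX1-transfected cells with DMSO and 100% = empty-vector control cells with DMSO; inhibition shows as a rise in luminescence from relieved DAX1 repression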
Target sequence (P51843 207-470 limits assumed): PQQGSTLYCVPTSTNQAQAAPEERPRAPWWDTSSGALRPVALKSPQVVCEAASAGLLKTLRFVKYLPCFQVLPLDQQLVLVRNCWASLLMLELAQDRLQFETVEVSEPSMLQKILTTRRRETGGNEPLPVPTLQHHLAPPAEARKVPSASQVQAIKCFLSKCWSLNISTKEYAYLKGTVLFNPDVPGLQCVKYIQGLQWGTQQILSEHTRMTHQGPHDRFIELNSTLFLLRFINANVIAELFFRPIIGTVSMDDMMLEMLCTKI
hcDAF-12 act: activators of H. contortus DAF-12 nuclear receptor; HEK293 hcDAF-12 lit1-tk-luc reporter, luminescence; 0% DMSO, 100% Δ7-dafachronic acid; activation, % at 6.8 µM; actives 1.4% (n = 370,000);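 active = activation above the mean of all tested compounds plus 3 SD, cut at about 5.5% in these data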;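 note: 100% = response to 3 µM Δ7-dafachronic acid high control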
DAX1 inh-2: DAX1 (NR0B1) inhibition, primary screen; HEK293T StAR-luciferase reporter, SF-1/DAX-1 repression relief; inhibition, % at 6.8 µM; actives 1.1% (n = 370,000);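 active = inhibition above the mean over all tested compounds plus 3 SD, cut at about 3.6% in these data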;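 note: 0% = DAX-1 cells with DMSO and 100% = cells lacking DAX-1 with DMSO; higher inhibition means more luminescence from relief of DAX-1 repression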
hgDAF-12 ag: activates the H. glycines DAF-12 receptor ligand-binding domain; HEK293 GAL4-hgDAF12 UAS-luciferase reporter, agonist luminescence; normalized to butyrate control; AID 687014; activation, % at 6.8 µM; actives 1.8% (n = 370,000);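 active = activation above a cutoff set at the mean of all screened compounds plus 3 SD, cut at about 10% in these data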;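 note: 0% = DMSO wells and 100% = sodium butyrate wells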
* hit, by the source's call; nt = not tested or not shown. In the library only some 4.1% were active in any assay of this set; here they are far more common.

SMILES	ssDAF12 agonist	DAX1 inh-1	hcDAF-12 act	DAX1 inh-2	hgDAF-12 ag
C=CCOc1ccc(/C=C2\SC(=S)N(N3CCOCC3)C2=O)cc1	0	1	5.7*	2	10
N#Cc1cccc(C(=O)N2CCC(Oc3cccnc3)CC2)c1	-1	nt	-1	-1	4
C/C(=N\Nc1ccc(Cl)c(C(=O)O)c1)c1ccc[nH]1	0	-1	6.4*	3	5
c1ccc(CCCNc2ncnc3nc[nH]c23)cc1	-1	1	-2	0	4
COc1ccc2c(ccc[n+]2CC(=O)c2ccccc2)c1	-2	0	-1	-1	1
CN(c1ccccc1)S(=O)(=O)c1cccc(NC(=O)C2CCCO2)c1 (configuration not stated)	-1	-2	-2	-1	-2
Cc1ccc(C)c(N2C(=O)CC(Cc3ccc(Cl)cc3)C2=O)c1 (configuration not stated)	-1	2	0	0	-1
FC(F)(F)c1cccc(OCc2noc(-c3ccsc3)n2)c1	-1	5.5*	-1	0	1
CCOc1ccc(C(=O)Nc2nnn(CC)n2)cc1	0	0	5	1	12*
CC[C@@H](C)[C@@H]1CN([C@@H](C)CN2CCC[C@H]2CN2C(N)=NC[C@@H]2Cc2ccccc2)C(=N)N1CCc1ccc(Cl)c(Cl)c1	nt	5.2*	nt	nt	nt
Oc1c(Br)cc(CNC2CCCCC2)cc1Br	0	2	1	1	0
Cc1cc(/C=C(/C#N)C(=O)Nc2ccccc2)c(C)n1-c1cccnc1	-1	0	1	2	11*
Cc1ccn2cc(-c3cnoc3C)nc2c1	0	2	0	1	5
Cc1cc(NC(=O)C(C)SCC(=O)Nc2nnc(CC(C)C)s2)no1 (configuration not stated)	-1	1	-1	3.6*	1
Cc1nc(CN(C)c2ncnc3ccc(-c4ccc5c(c4)OCO5)cc23)cs1	-1	nt	-2	-4	1
Cc1ccc(NC(=O)ON=C2CCCC2)cc1	-1	0	5	1	9
CC1(C)CC(=O)C2=C(C1)NC1=C(C(=O)c3ccccc31)C2c1ccc(Cl)cc1 (configuration not stated)	0	-1	6.4*	0	-1
Cc1nn(-c2ccccc2)c(C)c1NC(=O)COC(=O)CCc1ccccc1	0	0	-1	0	0
N/C(=N\OC(=O)/C=C/c1ccccc1)c1ccc(Cl)cc1	-1	nt	-2	0	4
Cc1ccc(NC(=O)CCNC(=O)c2ccccc2Cl)nc1	-1	3	1	-1	-1
CCCCNC(=O)C[C@H]1C[C@@]2(C(=O)OC)C(=C[C@H](C3CCCC3)O[C@@H]2C)N(CCc2ccc(OC)c(OC)c2)C1=O	-1	nt	-3	-1	-1
O=C(NCCCN1CCOCC1)/C(=C/c1ccco1)NC(=O)c1ccccc1	0	1	0	0	0
COC(=O)c1sccc1N/N=C/c1cccc(Oc2ccccc2)c1	-1	2	1	2	11*
N#CCc1cc2ccc3cccc4ccc(c1)c2c34	-1	7.0*	0	0	-2
COc1ccc(OC)c(C2NC(=S)NC3=C2N2CCC3CC2)c1 (configuration not stated)	-2	-1	-2	0	4
SMILES	ssDAF12 agonist	DAX1 inh-1	hcDAF-12 act	DAX1 inh-2	hgDAF-12 ag
O=C(O)c1ccc(N2CCCCC2)cc1	-2	2	-1	0	0
CN(Cc1nccn1C)C(=O)CC1C(=O)NCCN1Cc1ccccc1C(F)(F)F (configuration not stated)	-1	1	-2	0	1
Cc1noc(C)c1-c1ccc(C(=O)NC2CCCCC2)c2occc12	1.7*	nt	-1	0	5
C=CCN1C(=O)[C@H](CC(=O)NCc2cccc3ccccc23)[C@@]2(C(=O)OCC)CCCC=C12	-1	nt	-1	0	-4
CC(C)(CCl)C(=O)Nc1ccc(C(F)(F)F)cc1	1.1*	-1	-1	0	3
CCN(CC)C(=O)N1CCC(NC(=O)c2ccccc2)CC1	-1	4.7*	-2	0	3
